WRN helicase inh: qHTS for Inhibitors of WRN Helicase; Potency, µM (titrated, usually from 114 µM), for inactives: top-dose activity change, negative = inhibition, actives largely listed as inhibitors; Bifunctional 3'-5' exonuclease/ATP-dependent helicase WRN (Homo sapiens), Q14191; WRN helicase unwinding, fluorescent forked duplex, kinetic; 0.46% of 360,000 active; further: potency means the concentration at half of the fitted maximal effect; on the % scale 0 is the no-effect control and ±100 the full control effect; nearly all actives have a fitted effect of over 55% in size
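Primary qHTS, 1536-well format. 20 nM WRN + compound, 15 min RT; start with 100 nM forked fluorophore/quencher duplex, 2 mM ATP (final); kinetic read ex 525/em 598 nm.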
FEN1 inh-1: qHTS Assay for the Inhibitors of Human Flap endonuclease 1 (FEN1) | P39748 | Recombinant FEN1 flap cleavage, fluorescence, 15 min | Potency, µM (series often up to 114 µM), for the others: at the top dose activity change, negative = inhibition, usual class: inhibitors | 0.35% of 390,000 active | AID 588795, 2011; further: potency means the concentration at half of the fitted maximal effect; on the % scale 0 is the no-effect control and ±100 the full control effect; nearly all actives have a fitted effect of over 65% in size
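Compounds are tested as a concentration series against 10 nM FEN1; after a 15 min room-temperature preincubation, 50 nM substrate starts cleavage, with plate reads at 0 and 15 min. Normalized responses are fitted by a Hill equation.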
PI5P4Ka inh: qHTS for Inhibitors of phosphatidylinositol 5-phosphate 4-kinase (PI5P4K) | PI5P4Kalpha enzyme, ADP-Glo luminescence, 60 min; active compounds read low | max response, % | 1.2% of 330,000 active | AID 652105, 2013; active means max response of -50% or lower; inconclusive means between -30% and -50%; inactive means -30% or higher; further: value at the top dose of about 77 µM; on the % scale 0 is the no-effect control and ±100 the full control effect
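PI5P4Kalpha ADP-Glo assay; 5 microM ATP final; 60 min RT reaction; HEPES pH 7.4/EGTA/CHAPS, 5% DMSO; controls lacking substrate or enzyme; luminescent end-point.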
TDP1 inh: qHTS Assay for Inhibitors of Tyrosyl-DNA Phosphodiesterase (TDP1); 0.28% of 350,000 active; recombinant TDP1, AlphaScreen DNA substrate cleavage; Potency, µM (series often up to 130 µM), inactives show at the top dose activity change, negative = inhibition, actives largely listed as inhibitors; further: potency means the concentration at half of the fitted maximal effect; on the % scale 0 is the no-effect control and ±100 the full control effect; nearly all actives have a fitted effect of over 40% in size
Target sequence (Q9NUW8 whole entry, looked up): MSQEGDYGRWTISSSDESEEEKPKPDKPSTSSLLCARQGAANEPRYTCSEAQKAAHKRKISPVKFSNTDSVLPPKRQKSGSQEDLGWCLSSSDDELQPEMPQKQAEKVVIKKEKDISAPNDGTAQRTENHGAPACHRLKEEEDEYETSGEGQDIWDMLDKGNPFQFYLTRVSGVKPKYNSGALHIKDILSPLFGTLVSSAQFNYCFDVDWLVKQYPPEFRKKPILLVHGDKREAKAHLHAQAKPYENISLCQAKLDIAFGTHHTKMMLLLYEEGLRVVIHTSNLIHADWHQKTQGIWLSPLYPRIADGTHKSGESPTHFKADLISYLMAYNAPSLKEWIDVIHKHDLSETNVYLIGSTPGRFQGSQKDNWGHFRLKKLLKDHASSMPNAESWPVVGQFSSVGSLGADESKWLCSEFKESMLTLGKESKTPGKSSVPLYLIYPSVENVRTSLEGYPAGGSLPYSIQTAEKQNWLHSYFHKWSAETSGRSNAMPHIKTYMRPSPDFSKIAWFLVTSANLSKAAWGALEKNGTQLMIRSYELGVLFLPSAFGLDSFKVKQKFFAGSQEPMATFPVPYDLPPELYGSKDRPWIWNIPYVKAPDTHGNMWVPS
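Here, a 5' biotin and 3' phosphotyrosine-FITC DNA oligonucleotide reports Tdp1 activity: intact substrate bridges AlphaScreen beads, while cleavage leaves a 3' phosphate and drops signal. All incubations at room temperature.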
Tb PFK block: qHTS Assay to Find Inhibitors of T. brucei phosphofructokinase. T. brucei PFK, ADP-Glo luminescence. Potency, µM (titrated, usually from 57.5 µM), without a hit: at the highest dose activity, negative = inhibition, usual class: inhibitors. 0.17% of 330,000 active;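 further: potency means the concentration at half of the fitted maximal effect; 0% = uninhibited 1x PFK enzyme wells and -100% = no-enzyme wells; nearly all actives have a fitted effect of over 60% in size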
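Luminescent ADP detection (ADP-Glo, two-step: ATP depletion then ADP-to-ATP conversion for luciferase) reported PFK activity after 45 min room-temperature reaction of 1.25 nM enzyme with 0.5 mM F6P and 0.1 mM ATP at pH 8.0.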
PGK inhibitor: qHTS Assay to Find Inhibitors of Phosphoglycerate Kinase; Phosphoglycerate kinase, glycosomal (Trypanosoma brucei brucei), P07378; PGK/GAPDH coupled, Kinase-Glo luminescence, 60 min; Potency, µM (series often up to 57.5 µM), inactives show top-dose activity change, negative = inhibition, most hits filed as inhibitors; 0.043% of 380,000 active; further: potency means the concentration at half of the fitted maximal effect; on the % scale 0 is the no-effect control and ±100 the full control effect; nearly all actives have a fitted effect of over 60% in size
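Luminescent ATP detection (Kinase-Glo Plus) follows a 60-minute room-temperature incubation, with wells lacking PGK as controls. Buffer: 100 mM TEA (pH 7.6), 5 mM MgCl2, 0.01% Tween-20. Coupling enzyme GAPDH (100 nM final) supplies unstable 1,3-BPG in-well.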
FEN1 inh-2: qHTS Assay for the Inhibitors of FEN1: Confirmatory Assay for Cherry-picked Compounds. shares compounds with FEN1 inh-1. Potency, µM, actives largely listed as inhibitors. 79% of 880 active. FEN1 flap cleavage, TAMRA/BHQ2 fluorogenic DNA substrate; further: potency means the concentration at half of the fitted maximal effect; nearly all actives have a fitted effect of over 60% in size
Starred values were filed as active, the others as inactive; i = inactive; ? = inconclusive; · = no result given; [ ] = another dose, or the depositor's remark. Compounds with a hit are over-represented: about 1.5% of the library has one in this group of screens. Unless noted, the call rests on the fitted dose curve; in most records, active means well fitted curve in the direction sought with a large enough effect; inconclusive means small, poorly fitted or top-dose-only effect, or another doubt; inactive means no such curve, though single readings can be large; an effect the other way counts as inactive or inconclusive.

SMILES	WRN helicase inh	FEN1 inh-1	PI5P4Ka inh	TDP1 inh	Tb PFK block	PGK inhibitor	FEN1 inh-2
NC1CCCCC1N (centres undefined)	·	·	·	2%	·	·	·
CC(=O)Oc1ccc(Cl)c2cccnc12	·	·	·	18%	·	·	·
C=Cc1cc(OC)c2c(c1)c(=O)oc1c2cc(OC)c2c(O)ccc(C3OC(C)C(O)C(C)(O)C3O)c21 (centres undefined)	10µM*	1.3µM*	17	·	·	-9%	1.7*
CN1C(=O)C(=Cc2ccc(Sc3ccccc3)o2)C(=O)N(C)C1=S	?	-18%	?	·	·	-10%	85*
C[n+]1c2ccccc2nc2ccc(NCCO)cc21	4.7µM*	40µM*	-24	·	?	?	43*
COc1cc([N+](=O)[O-])cc([N+](=O)[O-])c1N	·	9%	·	·	·	·	·
Cc1ccc2c(C)c3ccc4ccccc4c3c[n+]2c1	21%[11.6 µM]	8.9µM*	3	·	·	-2%	6.7*
C=CCn1c(CSc2ccccc2[N+](=O)[O-])n[nH]c1=S	40µM*	?	-74*	·	13%	-21%	76*
COC(=O)COc1cc(Cl)c(Cl)cc1Cl	·	·	·	7%[56.1 µM]	·	·	·
COc1cc2c(ccc3c4cc(OC)c(OC)cc4c[n+](C)c23)cc1O	?	3.5µM*	-6	·	·	1%	2.7*
C[C@]12CCC3C(CC[C@H]4C[C@@H](O)CC[C@]34C)C1CC[C@@H]2OC(=O)[C@H](N)CCCCN (some centres undefined)	1%[11.6 µM]	?	1	0%	0%	i	43*
COc1cc([C@@H]2c3cc4c(c(O)c3C[C@H]3COC(=O)[C@@H]32)OCO4)cc(OC)c1OC	·	-11%	·	-7%	·	·	·
N#CC(C#N)=Cc1ccc(C=C(C#N)C#N)cc1	?	5%	-21	9%	-11%	-4%	95*
Cc1cc(Br)c(NC(=O)CN2CC=C(c3ccccc3)CC2)c(Br)c1	-7%	-23%	-3	3%	0%	-1%	·
O=C(NCCc1ccccc1)[C@@H]1CC=C[C@@H]2CCN(Cc3ccc(Cl)c(Cl)c3)C(=O)[C@@H]21	-2%	?	5	·	·	-3%	·
CCOC(=O)c1ccc(N=Cc2c(O)n(-c3ccc(OC)cc3)c(=S)[nH]c2=O)cc1	?	?	-1	2%	-4%	i	9.5*
FC1(F)C(F)(F)C(F)(F)C2(F)C(F)(F)C(F)(F)C(F)(F)C(F)(F)C2(F)C1(F)F (centres undefined)	·	·	·	21%	·	·	·
CNc1ccc2nc3ccccc3[n+](C)c2c1	3µM*	?	4	·	-24%	-1%	38*
C=C(C)C(N)=O	·	·	·	16%	·	·	·
Cc1ccc2c(c1)C1(CCN(CCc3nc(-c4ccccc4)oc3C)CC1)OC(=O)N2	·	·	·	20%	·	·	·
CCCCN1C(=O)/C(=C/c2ccc(N3CCCCCC3)cc2)C(=O)NC1=S	·	·	·	1%	-4%	·	·
